High-throughput results: PubChem BioAssay, The Scripps Research Institute Molecular Screening Center
Compounds with a hit are over-represented: about 2.9% of the library has one in this group of screens.
PAFAH2 FP inh – PAFAH2 enzyme inhibitors, primary screen, biochemical, fluorescence polarization, human | Platelet-activating factor acetylhydrolase 2, cytoplasmic (Homo sapiens), Q99487 | recombinant PAFAH2, FP-rhodamine activity probe | inhibition, % at 3.39 µM | 0.99% of 340,000 active;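 active = inhibition above the mean over all tested compounds plus 3 SD, cut at about 30% in these data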;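 also: inhibitors block probe labeling of enzyme so polarization drops; 0% = enzyme with DMSO and 100% = wells lacking PAFAH2 protein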
rCAG binder – binders of r(CAG) RNA repeats, primary screen, biochemical, fluorescence; r(CAG) RNA repeat, TO-PRO-1 dye displacement fluorescence; inhibition, % at 3 µM; 1.3% of 370,000 active; AID 651821, 2012;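 active = inhibition above the plate cutoff, the mean of all test compounds on that plate plus 3 SD, cut at about 35% in these data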;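 also: 0% = DMSO alone and 100% = 100 µM mitoxantrone as full dye displacement; higher means more dye released from RNA so lower well fluorescence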
ZTA counter – ZTA (EBV) inhibition in EBNA-1 counter-screen; P03206; ZTA-DNA binding, fluorescence polarization; AID 2234; inhibition, % at 11 µM; 0.15% of 320,000 active; in the data active = inhibition above about 33%
Target sequence (P03206 whole entry, looked up): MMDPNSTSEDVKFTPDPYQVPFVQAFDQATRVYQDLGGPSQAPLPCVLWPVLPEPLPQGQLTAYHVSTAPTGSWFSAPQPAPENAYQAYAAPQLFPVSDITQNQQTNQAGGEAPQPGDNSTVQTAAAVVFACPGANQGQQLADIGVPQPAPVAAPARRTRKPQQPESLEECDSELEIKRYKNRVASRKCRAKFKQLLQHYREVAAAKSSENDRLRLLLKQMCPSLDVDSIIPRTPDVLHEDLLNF
PAFAH1B3 inh – PAFAH1B3 enzyme inhibitors, primary screen, biochemical, fluorescence polarization, human; 0.28% of 340,000 active; Platelet-activating factor acetylhydrolase IB subunit alpha1 (Homo sapiens), Q15102; AID 492972, 2010; inhibition, % at 3.39 µM; recombinant PAFAH1B3, FP-rhodamine probe;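 active = inhibition above the screen-wide average of all tested compounds plus 3 SD, cut at about 25% in these data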;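 also: 0% = enzyme with DMSO only and 100% = wells lacking PAFAH1B3 protein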
EBNA-1 inh – EBNA-1 DNA-binding inhibitors, primary screen, biochemical, fluorescence polarization | inhibition, % at 14.8 µM | 0.34% of 300,000 active | AID 1950, 2009; in the data active = inhibition above about 28%
PAFAH1B2 FP inh – PAFAH1B2 enzyme inhibitors, primary screen, biochemical, fluorescence polarization, human; Platelet-activating factor acetylhydrolase IB subunit alpha2 (Homo sapiens), P68402; recombinant PAFAH1B2, FP-rhodamine activity probe; 1.2% of 340,000 active; inhibition, % at 3.39 µM;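 active = inhibition above the mean of all tested compounds plus 3 SD, cut at about 24% in these data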;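 also: 0% = enzyme with DMSO and 100% = wells lacking PAFAH1B2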
An asterisk follows results filed as active; . = no result shown; + = active, no number.

SMILES	PAFAH2 FP inh	rCAG binder	ZTA counter	PAFAH1B3 inh	EBNA-1 inh	PAFAH1B2 FP inh
Cc1c(C(=O)N/N=C/c2cccnc2)sc(=S)n1C	1	8	-5	1	0	-2
CCOC(=O)C1=CCN(S(=O)(=O)c2ccc(C)cc2)C1c1ccccc1 (stereo unspecified)	.	0	.	.	.	.
CCCC[C@@H]1Cc2[nH][nH]c(=O)c2[C@H](c2cccc3ccccc23)O1	.	14	.	.	.	.
Cc1ccc(/C=C2\SC(=S)N(/N=C/c3cc([N+](=O)[O-])ccc3O)C2=O)o1	74*	.	8	46*	7	26*
Nc1nc2cc3c(cc2cc1C(=O)NCCc1c[nH]c2ccccc12)OCO3	.	10	.	.	.	.
CC1C/C(=N/N=C2/NC(=O)CS2)CC(C)(C)C1 (stereo unspecified)	-5	-6	4	-4	7	76*
CC(=O)Oc1cc2cccc(OC(C)=O)c(=O)c2c(OC(C)=O)c1OC(C)=O	88*	.	-7	46*	-5	45*
O=C(CSc1nc2ccccc2s1)NCCOc1ccccc1	-6	-2	-1	4	0	27*
O=S(=O)(c1ccccc1Br)N(Cc1cn(CC2CCCCC2)nn1)C1CC1	.	-1	.	.	.	.
CCn1c(SCC(=O)O)nnc1-c1cc2c(C)nn(-c3ccccc3)c2s1	9	27	2	1	15	0
COc1ccc(S(=O)(=O)Nc2ccccc2C(=O)NCc2ccco2)cc1Br	8	43*	-2	0	7	1
COCCCN(C(=S)NC(=O)c1ccc(C(C)(C)C)cc1)c1c(N)n(Cc2ccccc2)c(=O)[nH]c1=O	9	6	3	5	8	27*
O=C(Nc1ccc2ncccc2c1)c1ccccc1	-10	-1	-23	6	5	-7
Cc1ccc(CSCCNC(=O)CCSc2ccccc2)cc1	4	-2	-12	0	4	41*
N/C(=N\C(=O)OCc1ccccc1)N(CC#CC1=CCCCC1)CC1CC1	.	2	.	.	.	.
COc1ccccc1CNC(=O)COC(=O)Cc1ccc(Br)cc1	0	-1	.	7	.	6
O=c1cc2oc3cc(O)c(O)cc3c(-c3ccccc3O)c-2cc1O	42*	.	.	-62	.	27*
O=C(COC(=O)/C=C/c1cccc(F)c1)NC1CCCCC1	.	1	.	.	.	.
COC(=O)[C@]12C[C@H](CC(=O)NCC34CC5CC(CC(C5)C3)C4)C(=O)N(Cc3ccc(Cl)cc3Cl)C1=C[C@H](C(C)C)O[C@@H]2C1CC1	.	14	.	.	.	.
CC(C)(C)NC(=O)C1C(c2ccc(C(F)(F)F)cc2)=Nc2ccccc2N1C(=O)c1cccc(C(F)(F)F)c1 (stereo unspecified)	.	5	.	.	.	.
CSc1ccc(CNC(=O)C2CCC(=O)N(CCc3ccc(Cl)cc3)C2)cc1 (stereo unspecified)	.	2	.	.	.	.
CN1C(=O)C(C)(C)c2cc(S(=O)(=O)NCCc3ccc(Cl)cc3)ccc21	5	1	-11	3	-4	24*
COc1ccc(S(=O)(=O)NC(C)CCc2ccccc2)cc1 (stereo unspecified)	-3	-3	-4	8	-3	16
COc1ccc(CCN(C)C(=O)CSc2nc3ccccc3c(=O)n2CC2CCCO2)cc1OC (stereo unspecified)	-2	-7	.	1	.	3
CCCS(=O)(=O)NC(=O)C1(C)CCN1C(=O)Cc1ccc(-c2ccccc2)cc1 (stereo unspecified)	.	21	.	.	.	.
C=CCNC(=O)CN(C(=O)c1ccncn1)c1cccc(Br)c1	.	1	.	.	.	.
O=C(CSc1nnc(CNc2ccc(Cl)cc2)o1)Nc1nc2c(s1)CCCC2	12	22	18	6	23	24*
C=CCc1cccc2cc(C(=O)Nc3ccccc3C(=O)O)c(=O)oc12	.	38*	.	.	.	.
Cn1cccc1C(=O)OCC(=O)Nc1ccc2c(c1)OCO2	27	0	-2	-5	6	0
